{"source": "PubChem BioAssay (EPA / NIEHS)", "note": "More than one record can exist for a structure, and the calls need not agree. Calls of active or inactive are those of the source. Rule for the calls: active = hit-call score of the fitted dose curve at least 0.9, where 1 is the maximum; inactive = score below 0.9."}
{"test": "APR_HepG2_MitoticArrest_1hr: Apredica 1-hour HepG2 Assay for Mitotic Arrest (AID 2282672)", "conditions": "high-content imaging, actives raise or lower the signal", "description": "APR_HepG2_1hr is a cell-based, multiplexed-readout assay that uses HepG2, a human liver cell line, with measurements taken at 1 hour after chemical dosing in a 384-well plate.APR_HepG2_MitoticArrest_1hr is one of 10 assay component(s) measured or calculated from the APR_HepG2_1hr assay. It is designed to make measurements of cell phenotype, a form of morphology reporter, as detected with fluorescence intensity signals by HCS Fluorescent Imaging technology.Data from the assay component APR_HepG2_MitoticArrest_1hr was analyzed into 1 assay endpoint. This assay endpoint, APR_HepG2_MitoticArrest_1hr, was analyzed with bidirectional fitting relative to DMSO as the negative control and baseline of activity. Using a type of morphology reporter, measures of protein for gain or loss-of-signal activity can be used to understand the signaling at the pathway-level as they relate to the gene . Furthermore, this assay endpoint can be referred to as a primary readout, because this assay has produced multiple assay endpoints where this one serves a signaling function. To generalize the intended target to other relatable targets, this assay endpoint is annotated to the cell cycle intended target family, where the subfamily is arrest.\nCells were treated with dimethyl sulfoxide (DMSO) as a solvent control at a final concentration of 0.5% v/v or with compounds in DMSO with a resulting final DMSO concentration of 0.5% v/v. Compound treatment was done at concentrations of 0.39, 0.78, 1.56, 3.12, 6.24, 12.5, 25, 50, 100, and 200 uM in duplicate on each plate. Cells were treated with compounds for 1, 24, or 72 hr. Carbonyl […] m-chloro-phenylhydrazone (CCCP) and taxol were used as positive controls for mitochondrial function and cytoskeletal stability, respectively; DMSO served as the negative control for this experiment. Cells were fixed by the direct addition of 50 uL formaldehyde in Hank's Balanced Salt Solution (HBSS) to a final concentration of 3.7%. After incubation in the fixation medium for 30 min at room temperature (293-298 K), cells were rinsed twice with HBSS and treated with cell permeabilization buffer (16 uL of 0.5% Triton X-100) for 10 min at room temperature (293-298 K) before labeling. For mitochondrial membrane potential and mitochondrial measurements, pre-fixed cells were incubated with 50 uL of MitoTracker Red CMXRos (Invitrogen) at a concentration of 250 nM for 30 min before fixation. In the remaining cases, post-fixed cells were labeled by incubation with a multiplexed mixture of primary antibodies in HBSS for 60 min at room temperature (293-298 K) to detect immunoreactivity of c-Jun (1:500), phospho-histone H3 (1:100), phospho-histone H2A.x (1:200), p53 (1:400), alpha-tubulin (1:200) and Hoechst 33342 (2 ug/mL). Cells were labeled for multiplexed imaging on two separate plates: a) Hoechst 33342, MitoTracker Red, phospho-histone H3, and alpha-tubulin, and b) Hoechst 33342, phospho-histone H2A.x, and c-Jun. A final rinse with HBSS (50 uL) was performed before analysis. The primary and secondary antibodies for the proteins were phospho-histone H3 (rabbit anti-phospho-histone H3 and FITC-donkey anti-rabbit IgG), phospho-histone H2A.x (mouse anti-phospho-histone H2A.x and FITC-donkey anti-mouse IgG), c-Jun (rabbit anti-phospho-c-Jun and Cy3-donkey anti-rabbit IgG), p53 (sheep anti-p53 and Cy5-donkey anti-sheep IgG), alpha-tubulin (mouse anti-alpha-tubulin and Cy5-donkey anti-mouse IgG). These antibodies are available as the CellCiphr HepG2 assay kit (Millipore).Digital images of each well were captured using a Cellomics ArrayScan VTI (Thermo Scientific Cellomics) (0.8 NA objective, 0.63x optical coupler, and XF-93 filter set) at 20x magnification. The images were acquired using the autofocus feature of the ArrayScan instrument, which entails the following steps. First, the camera focuses on channel 1 (Hoechst 33342), where nuclei are identified. Second, a Z offset of 1 um is used for capturing mitochondria (MitoTracker Red). […]"}
{"smiles": "Fc1ccc(Oc2ccnc3cc(Cl)cc(Cl)c23)cc1", "outcome": "inactive"}
{"smiles": "N#CC(CCc1ccc(Cl)cc1)(Cn1cncn1)c1ccccc1", "note": "(stereo not given)", "outcome": "inactive"}
{"smiles": "O=C(O)COc1nc(Cl)c(Cl)cc1Cl", "outcome": "inactive"}
{"smiles": "CCCN(CCC)c1c([N+](=O)[O-])cc(S(N)(=O)=O)cc1[N+](=O)[O-]", "outcome": "inactive"}
{"smiles": "CCOc1cc(Oc2ccc(C(F)(F)F)cc2Cl)ccc1[N+](=O)[O-]", "outcome": "inactive"}
{"smiles": "Cc1c(F)c(F)c(COC(=O)C2C(/C=C(\\Cl)C(F)(F)F)C2(C)C)c(F)c1F", "note": "(stereo not given)", "outcome": "inactive"}
{"smiles": "CCCCNC(=O)OCC#CI", "outcome": "inactive", "AC50": "28.8 µM (active)"}
{"smiles": "CC1COC(Cn2cncn2)(c2ccc(Oc3ccc(Cl)cc3)cc2Cl)O1", "note": "(stereo not given)", "outcome": "inactive"}
{"smiles": "C=CCC1=C(C)C(OC(=O)C2C(C=C(C)C)C2(C)C)CC1=O", "note": "(stereo not given)", "outcome": "inactive"}
{"smiles": "CC(C)(C)c1ccc(CSc2cnn(C(C)(C)C)c(=O)c2Cl)cc1", "outcome": "inactive"}
{"smiles": "CO/C=C(/C(=O)OC)c1ccccc1Oc1cc(Oc2ccccc2C#N)ncn1", "outcome": "inactive"}
{"smiles": "COc1nc(C)nc(NC(=O)NS(=O)(=O)c2ccccc2CCC(F)(F)F)n1", "outcome": "inactive"}
{"smiles": "COC(=O)N(OC)c1ccccc1COc1ccn(-c2ccc(Cl)cc2)n1", "outcome": "inactive"}
{"smiles": "COC(=O)C=C(C)OP(=O)(OC)OC", "outcome": "inactive"}
{"smiles": "C=CCC1=C(C)[C@@H](OC(=O)[C@@H]2[C@@H](C=C(C)C)C2(C)C)CC1=O", "outcome": "inactive"}
{"smiles": "O=C(O)c1nc(Cl)ccc1Cl", "outcome": "inactive"}
{"smiles": "Cc1cc(Cl)ccc1OCC(=O)O", "outcome": "inactive"}
{"smiles": "CCOC(=O)C(Cl)Cc1cc(-n2nc(C)n(C(F)F)c2=O)c(F)cc1Cl", "note": "(stereo not given)", "outcome": "inactive"}
{"smiles": "COC(=O)C(C)Oc1ccc(Oc2ccc(Cl)cc2Cl)cc1", "note": "(stereo not given)", "outcome": "inactive"}
{"smiles": "Oc1ccccc1-c1ccccc1", "outcome": "inactive"}
{"smiles": "CCOP(=S)(OCC)SCn1c(=O)oc2cc(Cl)ccc21", "outcome": "inactive"}
{"smiles": "CCCCC(CC)COC(=O)c1ccccc1C(=O)OCC(CC)CCCC", "note": "(stereo not given)", "outcome": "inactive"}
{"smiles": "CCCC1COC(Cn2cncn2)(c2ccc(Cl)cc2Cl)O1", "note": "(stereo not given)", "outcome": "inactive"}
{"smiles": "N#Cc1cc(Br)c(O)c(Br)c1", "outcome": "inactive"}
{"smiles": "CNC(=O)ON=CC(C)(C)SC", "outcome": "inactive"}
{"smiles": "Cc1ccc(-c2c(Cl)nc(C#N)n2S(=O)(=O)N(C)C)cc1", "outcome": "inactive"}
{"smiles": "CCNc1nc(Cl)nc(NC(C)C)n1", "outcome": "inactive"}
{"smiles": "COP(=S)(OC)Oc1nc(Cl)c(Cl)cc1Cl", "outcome": "inactive"}
{"smiles": "COc1ccc(C(c2ccc(OC)cc2)C(Cl)(Cl)Cl)cc1", "outcome": "inactive"}
{"smiles": "CC1=C(C(=O)Nc2ccccc2)SCCO1", "outcome": "inactive"}
{"smiles": "COc1nc(NC(C)C)nc(NC(C)C)n1", "outcome": "inactive"}
{"smiles": "CCCCOC(=O)c1ccccc1C(=O)OCCCC", "outcome": "inactive"}
{"smiles": "OC(c1ccc(Cl)cc1)(c1cncnc1)c1ccccc1Cl", "note": "(stereo not given)", "outcome": "inactive"}
{"smiles": "CON(C)C(=O)Nc1ccc(Cl)c(Cl)c1", "outcome": "inactive"}
{"smiles": "CC(C)Oc1cc(-n2nc(C(C)(C)C)oc2=O)c(Cl)cc1Cl", "outcome": "inactive"}
{"smiles": "CN(C)C(=S)SSC(=S)N(C)C", "outcome": "inactive"}
{"smiles": "CCCCNC(=O)n1c(NC(=O)OC)nc2ccccc21", "outcome": "inactive"}
{"smiles": "CC(Oc1ccc(Cl)cc1Cl)C(=O)O", "note": "(stereo not given)", "outcome": "inactive"}
{"smiles": "COc1cnc(OC)n2nc(NS(=O)(=O)c3c(OCC(F)F)cccc3C(F)(F)F)nc12", "outcome": "inactive"}
